The values below come from ChEMBL document CHEMBL4513216, “Probing the Open Global Health Chemical Diversity Library for Multistage-Active Starting Points for Next-Generation Antimalarials” (ACS Infect Dis, 2020).

The structures appear in SMILES notation. Screen size: about 68,000 compounds; about 2,700 (4%) showed an effect of 50% or more. The sample as a whole holds a higher share of strong results than the screen did.

The assay concerns Plasmodium berghei. Put plainly: Screen against P. berghei liver stage (PbLuc), transformed with Luciferase, at 2uM. Type of assay: functional, HepG2. The conditions noted are these: tested at 2 uM.
Regarding `Cn1ccnc1CN(Cc1ccccn1)Cc1ccccc1Cl`, the INHIBITION turned out to be -8.33%. The same measure for `CC(Cn1cncn1)NC1CCN(Cc2cccc(O)c2)CC1` (stereo not given): -6.77%. `c1ccc(-c2nnc(CNCCn3cccn3)o2)cc1`: the INHIBITION was 51.32%. Then `COCCN1C[C@H]2[C@@H](C1)N(C(=O)CCc1ccccc1)CC[C@H]2OC`, with 25.02%; and `COc1ccc(CCC(=O)NC2CCC(O)CC2)cc1OC` (stereo not given), with -59.24%; and `CCCNc1ncc(CN2CCN(C)C(=O)C2C)cn1` (stereo not given), with -29.46%. As to `O=C(c1cccnc1-c1ccoc1)N1C[C@@H]2CC[C@H]1C2`, the INHIBITION was -15.77%. Then `CC(C)(C)C(=O)N1C[C@H](c2ccsc2)[C@H]2CN(C3CCCCC3)CC[C@H]21`, with 25.41%; and `COc1cccc(C2CC(=O)Nc3nc(N4CCCCC4)sc32)c1OC` (stereo not given), with -18.15%; and `COc1ccc2c(c1)C1(CCNCC1)CC2NC1CC1` (stereo not given), with 0%. On to `CCc1n[nH]c(C2CN(Cc3nnc(C4CCC4)o3)CCO2)n1` (stereo not given), for which the INHIBITION was -45.21%.

On to `O=S(=O)(c1ccccc1F)N1CCCCC1c1cc[nH]n1` (stereo not given), for which the INHIBITION is listed as -16.62%. For `CN(CCOc1cccc(Cl)c1)Cc1nnc(C(C)(C)C)o1`, the INHIBITION is given as -19%. For the compound `CN(Cc1cccnc1)C[C@@H]1OC[C@H]2CN(Cc3ccco3)CC[C@H]21`, the INHIBITION came out at 10.53%. With `O=C(Nc1nc2c(s1)CN(S(=O)(=O)C1CC1)CC2)Nc1ccccc1F`, the INHIBITION is 47.9%. Turning to `CCCc1noc(CCC(=O)N2CCCC2c2ccncc2)n1` (stereo not given), the INHIBITION is on record as -33.92%. Turning to `c1ncn(CC2CCCCN2Cc2noc(C3CC3)n2)n1` (stereo not given), the INHIBITION came to 62.13%.

For `Cc1cc(C)n(CCNCc2cc(-c3ccccc3)c[nH]c2=O)n1`, the INHIBITION is listed as 24.26%.

As to `Cc1cccc(CN2CCc3c(nc(N4CCC(C)CC4)[nH]c3=O)C2)n1`, the INHIBITION was 23.94%. Consider `CC(C)NC(=O)c1nnn(-c2cccc(C(F)(F)F)c2)c1N`, for which the INHIBITION was determined as 50.54%.

Turning to `COCC(=O)N1CCC2(CCC(C(=O)N3CCCC3)O2)CC1` (stereo not given), the INHIBITION is 41.38%.

As for `Cc1cccc(CN2C[C@@H]3COC[C@]3(CNC(=O)c3cccn3C)C2)n1`, the INHIBITION is reported as -26.91%. The same measure for `CCc1cnc(NC2CCc3c(ccc(=O)n3C)C2)nc1` (stereo not given): -17.39%.

For the compound `Cc1cccc2nc(CNC(=O)N3CCC(OCC4CC4)CC3)cn12`, the INHIBITION is given as 38.2%. As to `Cc1cc(=O)c2cc(F)ccc2n1CC(=O)O`, the INHIBITION is recorded as -30.92%. In the case of `Cc1cc(CN(C)C(=O)c2ccc(F)c(C(F)(F)F)c2)no1`, the INHIBITION is on record as 46.52%. For `COc1c(CNC(C)c2sc(C)nc2C)c(C(C)C)nn1C` (stereo not given), the INHIBITION was determined as 59.99%. Then `CC(C)NS(=O)(=O)c1cc(C(=O)O)cc(-c2ccc(CN(C)C)cc2)c1`, with 15.42%; and `CN(C)c1cc2c(nn1)CCN(C(=O)c1cc3c(s1)CCCC3)C2`, with 28.39%. In the case of `CCc1nnc(SC2CCCN(c3cccc(F)c3)C2=O)n1C` (stereo not given), the INHIBITION was determined as 77.68%. Then `Cc1ccc(CN2CC[C@H]3CO[C@H](CN4CCN(C)CC4)[C@H]3C2)o1`, with 16.78%; and `Cc1nc(COC[C@@H]2CC[C@H]3[C@H](CCN3c3ncccn3)O2)cs1`, with -8.23%.

Take `CC[C@@H]1N(Cc2ccc(C)s2)CCC[C@]12CCC(=O)N2C`: the INHIBITION is recorded as 20.42%. With `CCCN(Cc1nccn1C)C(=O)C(CC)Nc1cccc(OC)c1` (stereo not given), the INHIBITION is on record as 16.82%. Consider `O=C(N[C@@H]1CN(Cc2ccoc2)C[C@@H]2CCCO[C@@H]21)C1CCC1`, for which the INHIBITION is reported as -8.62%. Consider `CC(=O)Nc1ccc(CNC2CC(=O)N(Cc3cccc(F)c3)C2)cc1` (stereo not given), for which the INHIBITION is -34.5%.

For `COC1COC2(CCN(Cc3ccccc3C)CC2)C1` (stereo not given), the INHIBITION is 27.65%. Consider `Cn1cc(N2CCC3(CCCN(Cc4ccoc4)C3)C2=O)cn1` (stereo not given), for which the INHIBITION was 25.4%. In the case of `OCC(CO)Nc1ccc2c(Cl)ccc(Cl)c2n1`, the INHIBITION was 34.55%.

For `Cc1nc(N2CCOCC2)nc2c1COCC21CCN(CC(C)C)C1` (stereo not given), the INHIBITION was found to be 53.55%. `CN(Cc1n[nH]c2c1CCCC2)c1nc(C2CC2)nc2c1CCNCC2`: the INHIBITION is 14.55%. As for `Cc1ccc(CN2CCCC23CCN(S(=O)(=O)c2ccccc2)C3)o1` (stereo not given), the INHIBITION is listed as -30.74%. Regarding `Cc1cc(CN(C)C(=O)NC2CCCC2)no1`, the INHIBITION came out at 29.12%. `CCc1nc(CN(C)C2CCN(CCn3cccn3)C2)no1` (stereo not given): the INHIBITION is on record as 51.94%. For the compound `Cn1cc(CN2CC[C@H]3O[C@@H](C(=O)NC4CC4)CC[C@H]32)cn1`, the INHIBITION was determined as -43.66%. Then `CSCCN(C)Cc1ccc(F)cc1C#N`, with -63.41%; and `CC1CN(C)c2ccccc2N(C(=O)c2ccc(=O)n(C)c2)C1` (stereo not given), with 15.47%; and `Cc1ccc(-c2cc(N)c(=O)n(CC(=O)NCC3CC3)n2)s1`, with 36.17%. Then `Cn1cnnc1C1CCN(C(=O)Cc2ccc3c(c2)OCCO3)CC1`, with 5.14%; and `CCn1c(Cn2cncn2)nnc1C1CCN(C2CCOCC2)CC1`, with 50.32%. On to `CC(c1nc(C2CC2)no1)N1CCc2c(ncn2C2CC2)C1` (stereo not given), for which the INHIBITION was determined as -40.15%. With `CCc1nnc(SC2CCCN(c3cnn(C)c3)C2=O)n1C` (stereo not given), the INHIBITION is listed as 11.87%.

`COCC(=O)N1CCCC1c1cc(Nc2nnc(C)s2)nc(C)n1` (stereo not given): the INHIBITION was found to be 10.43%. As for `Cc1nc(Nc2ncc(C)s2)cc(C2CCCN2)n1` (stereo not given), the INHIBITION was -30.88%.

Take `CSCC(C)(O)CNc1cccc(F)c1C(C)=O` (stereo not given): the INHIBITION stood at 8.75%. `CS(=O)(=O)N1CCC2(CCCN(CCCc3ccccc3)C2=O)C1` (stereo not given): the INHIBITION turned out to be -57.67%.

Regarding `CN(C)C(=O)c1cnc2n1CCN(Cc1ccccc1)C2`, the INHIBITION stood at -26.24%. With `CC(=O)N1CCN(C(=O)c2ccc3ccn(C)c3c2)CC1`, the INHIBITION stood at -58.53%. For the compound `CS(=O)(=O)Cc1nc(CN2CC=C(c3ccccc3)CC2)cs1`, the INHIBITION came to -4.26%. As for `CCSC(C)C(=O)N1CCC(c2nn(C)c(=O)n2-c2ccccc2)CC1` (stereo not given), the INHIBITION is listed as -45.11%. On to `COC(=O)C1CCN(C(=O)Cn2nc(C)nc2-c2ccccc2)CC1`, for which the INHIBITION stood at 50.32%.

Regarding `O=S(=O)(NCC1(c2cccs2)CCCC1)c1cccnc1`, the INHIBITION came out at 58.53%.

Consider `CC(C)OCCCNC(=O)c1c(-n2cnnn2)sc2c1CCCC2`, for which the INHIBITION was 49.57%.

On to `CN(CCc1cccs1)C(=O)Nc1cccc(S(C)(=O)=O)c1`, for which the INHIBITION amounted to -7.16%. The same measure for `Cc1ccnc(NC(=O)c2ccc(Br)o2)c1`: 62.51%; for `CCn1ncc(C(=O)NCCc2nc(-c3ccncc3)n[nH]2)c1C`: 9.61%.

Consider `CCCC1C=CCN1C(=O)c1cc(COc2ccc3c(c2)OCO3)[nH]n1` (stereo not given), for which the INHIBITION came out at 5.15%.

As for `Cc1noc(C)c1-c1cccc(C2CCCNC2)n1` (stereo not given), the INHIBITION was determined as 29.48%. Then `COc1ccc(OC)c(CCNc2ncc(S(N)(=O)=O)s2)c1`, with -0.95%; and `CS(=O)(=O)N[C@@H]1CN(Cc2ccccc2)C[C@@H]2CCCO[C@@H]21`, with 14.39%. Then `CNC(=O)C(C)CNC(=O)c1coc(COc2cccc(F)c2F)n1` (stereo not given), with 16.32%; and `Cc1nc(CC(=O)N2CCC(Nc3cccnn3)CC2)cs1`, with 3.97%; and `NC(=O)COc1ccc(CNCc2cc(F)cc(F)c2)cc1`, with 19.7%.

As to `Cc1cc(C(=O)N2CCC3(CC2)CN(CCN(C)C)C(=O)O3)nc(C)n1`, the INHIBITION came out at 59.03%. With `O=C(NCc1nnc2n1CCCC2)c1ccc(C2CCCO2)s1` (stereo not given), the INHIBITION is on record as 29.22%.

As to `Cc1nc(CNC(=O)NC2CCCN(c3ncccn3)C2)cs1` (stereo not given), the INHIBITION was 30.96%. Turning to `Cc1nc(C)n(C2CCCN(C(=O)c3csnn3)C2)n1` (stereo not given), the INHIBITION was determined as 53.45%. As to `O=C(c1ccc(-n2ccnc2)cc1)N1CCCC(n2ccnc2)C1` (stereo not given), the INHIBITION was 28.87%. Consider `CCn1c(-c2ccccc2)nn(CC(=O)NCCc2ccc(C)s2)c1=O`, for which the INHIBITION came out at 47.25%. As to `O=C(CC1CC1)N[C@@H]1CN(Cc2ccccn2)C[C@@H]2CCCO[C@@H]21`, the INHIBITION is reported as -5.84%. Turning to `O=C(N[C@@H]1CCC[C@@H](N2CCOCC2)[C@@H]1O)c1cc2ccccc2[nH]1`, the INHIBITION turned out to be 8.26%. On to `COC(=O)c1sc2cccc(F)c2c1CNC(=O)C1CC1`, for which the INHIBITION came to 15.28%. Consider `CNC(=O)CN1CCOCC12CCN(CCc1ccccc1)CC2`, for which the INHIBITION is 53.08%.

With `CC(CN1CCOCC1)NC1CCN(Cc2cccc(O)c2)CC1` (stereo not given), the INHIBITION worked out at 58.12%. For `CC(Cn1cccn1)NCc1nc(-c2cccs2)no1` (stereo not given), the INHIBITION was 51.21%. Turning to `CN(C)CCCN1CC2(CCN(C3CCCOC3)CC2)OC1=O` (stereo not given), the INHIBITION is listed as 24.81%.

In the case of `CCN(CC)c1ccc(NS(=O)(=O)c2cnn(C(C)C)c2)cn1`, the INHIBITION is 3.17%.

As to `Cc1cccc(N2CCN(CCC(=O)NCc3nnc[nH]3)CC2)c1`, the INHIBITION is given as 71.67%. Turning to `Cc1noc(CN(C)C2CCCN(Cc3noc(C4CC4)n3)C2)n1` (stereo not given), the INHIBITION was -23.42%. As for `Cc1ccc(-c2nc(CN3CCN(S(=O)(=O)N(C)C)CC3)cs2)o1`, the INHIBITION was found to be 53.12%. As to `CCc1nnc2n1CCN(C(=O)c1cc3cc(C)ccc3[nH]1)C2`, the INHIBITION came to 37.68%.

Turning to `Cc1nnc(SCCC(=O)N(C)Cc2c(F)cccc2Cl)[nH]1`, the INHIBITION is 21.97%. Then `CC(C(=O)Nc1ccnn1C(C)C)N1CCN(Cc2ccon2)CC1` (stereo not given), with 62%; and `CN(Cc1ccc(N(C)C)cc1)C(=O)CS(=O)(=O)c1ccc(Cl)cc1`, with 9.02%; and `CN(CCC#N)C(=O)CSc1cc(F)ccc1F`, with 6.82%. In the case of `Cc1ccc2c(c1)C(NCc1ncnn1C)CC2` (stereo not given), the INHIBITION is 38.67%.

For `O=C(c1ccccc1OCC1CC1)N1CCCC1Cn1cccn1` (stereo not given), the INHIBITION came out at -12.5%. The same measure for `Cn1nc(C(=O)N2CCC(Oc3ccc(C#N)cn3)CC2)ccc1=O`: 37.08%; for `Cc1cccc2[nH]c(-c3cn(C4CCNCC4)nn3)nc12`: 57.92%; for `CSCC(CCO)NC(=O)Nc1ccc(Br)cc1` (stereo not given): -39.48%.

For the compound `CCC(CO)N(C/C(C)=C/c1ccco1)Cc1ccsc1` (stereo not given), the INHIBITION is 5.85%.

For the compound `COC(=O)[C@@H]1CN(C(=O)Nc2ccccc2)CCN1C(C)=O`, the INHIBITION stood at -21.22%. In the case of `COc1cccc(C2(C(=O)NC3CCc4nccn4C3)CCCC2)c1` (stereo not given), the INHIBITION turned out to be -5.74%. In the case of `O=C(O)CC1COCCN1CCCc1ccccc1` (stereo not given), the INHIBITION is listed as 3.35%. The same measure for `CCNC(=O)CNS(=O)(=O)c1cc(Br)ccc1F`: 42.32%.
